Screens as filed in PubChem BioAssay.
Only some compounds are listed: those with a hit (about 19% of all), similar ones and a draw of the others.
KB-3-1 cytotox – KB-3-1 parental cell cytotoxicity; KB-3-1 viability, CellTiter-Glo ATP luminescence, 72 h; Potency, µM (highest dose often 46.1 µM), hits mostly cytotoxic; AID 1347075; 1.4% of 400,000 active; further: nearly all actives have a fitted effect of over 60% in size
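KB-3-1 parental drug-naive adenocarcinoma cells in DMEM/10% FBS, incubated 72 h at 37 C with pin-transferred compounds across a concentration series. Viability by CellTiter-Glo luminescence; concentration-response curves fitted after normalization.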
DT40 TDP1 CPT – growth inhibition of DT40 Tdp1-/-;hTDP1 cells with camptothecin (screen for TDP1 inhibitors) | chicken DT40 Tdp1-/-;hTDP1 cells + 20 nM CPT, ATP luminescence, 48 h | Potency, µM (top dose mostly 46.2 µM), actives largely listed as inhibitors | 12% of 420,000 active | AID 686979; further: nearly all actives have a fitted effect of over 55% in size
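Chicken DT40 Tdp1-/- cells complemented with human TDP1, 400 cells/well, exposed to compounds plus 20 nM camptothecin for at least 48 h at 37 C; viability read as ATP content by CellTiter-Glo luminescence.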
DT40 TDP1 no CPT – qHTS for Inhibitors of human tyrosyl-DNA phosphodiesterase 1 (TDP1): qHTS in cells in absence of CPT; AID 686978, 2013; DT40 Tdp1-/- hTDP1 cells, no CPT, ATP luminescence, 48 h; Potency, µM (titrated, usually from 46.2 µM), actives largely listed as inhibitors; 15% of 420,000 active; further: nearly all actives have a fitted effect of over 55% in size
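Readout: luminescence from CellTiter-Glo after 30 min in the dark at RT. Cells: DT40 Tdp1-/- with stable hTDP1, 400/well. Exposure: compounds alone, ≥48 hr, 37 °C.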
KB-V1 cytotox – kills drug-selected multidrug resistant KB-V1 cells. KB-V1 MDR cells viability, CellTiter-Glo, 72 h. Potency, µM (top dose mostly 46.1 µM), hits mostly cytotoxic. 3.4% of 400,000 active. AID 1347076; further: nearly all actives have a fitted effect of over 60% in size
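Cytotoxicity via CellTiter-Glo luminescence after 72 h compound exposure at 37 degrees C. Cells: drug-selected KB-V1 line, DMEM phenol-red free plus 10% FBS. Compounds tested at multiple concentrations; normalized data fitted to concentration-effect curves.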
HT1080-NT tox – kills 2HG-producing HT-1080-NT fibrosarcoma cells; Potency, µM (doses to about 46.1 µM), most hits filed as cytotoxic; 1.6% of 360,000 active; HT-1080-NT fibrosarcoma viability, CellTiter-Glo ATP luminescence, 48 h;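 further: NT is the 2HG producing partner of a matched IDH1 knockdown line; nearly all actives have a fitted effect of over 55% in size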
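Read-out is CellTiter-Glo luminescence after 10 minutes at room temperature, following 48 hours' compound treatment of HT-1080-NT cells (750 cells/well, RPMI, 5% FBS, 37 degrees C).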
HT1080 IDH1KD tx – toxicity to HT-1080 IDH1 knockdown cells (counter line). HT-1080 IDH1 knockdown viability, ATP luminescence, 48 h. Potency, µM (doses to about 46.1 µM), usual class: cytotoxic. 2% of 360,000 active
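Cytotoxicity counter-line: IDH1KD HT-1080, 48 h, CellTiter-Glo. Curves classed by r2, magnitude and activity.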
Each line names hits and unclear results; the compound was inactive in the other large screens. The call rests on the fitted dose curve; in most records, active means well fitted curve in the direction sought with a large enough effect; inconclusive means small, poorly fitted or top-dose-only effect, or another doubt; inactive means no such curve, though single readings can be large; an effect the other way counts as inactive or inconclusive.

CCOc1ccc(NC(=O)CN(C)C(=O)C2CC(=O)N(Cc3ccco3)C2)cc1OCC (configuration not stated)	none
CC(N=C1NS(=O)(=O)c2ccccc21)C(=O)NCc1ccc(F)cc1 (configuration not stated)	none
CCC(=O)N1CCc2cc(S(=O)(=O)N(C)c3ccc(OC)cc3OC)ccc21	DT40 TDP1 CPT inconclusive, DT40 TDP1 no CPT inconclusive
Cn1c(SCC(=O)N/N=C/c2ccc([N+](=O)[O-])s2)nnc1-c1ccc(Cl)cc1	KB-3-1 cytotox inconclusive, DT40 TDP1 CPT 13µM, DT40 TDP1 no CPT 20.6µM, HT1080-NT tox inconclusive, HT1080 IDH1KD tx inconclusive
Cc1cccc(C)c1NC(=O)CN1CCN(C(=O)CCC(=O)N2CCC(c3ccccc3)=N2)CC1	none
CN(C(=O)COC(=O)/C=C/c1cccs1)C1CCCCC1	none
NS(=O)(=O)c1ccc(CCN2C(=O)/C(=C\c3ccc(Cl)cc3)SC2=S)cc1	KB-3-1 cytotox inconclusive, DT40 TDP1 CPT 6.5µM, DT40 TDP1 no CPT 6.5µM, KB-V1 cytotox 18µM
Cc1cc(C)c(C)c(S(=O)(=O)Nc2ccccc2C(=O)NCCCn2ccnc2)c1C	DT40 TDP1 CPT 4.61µM, DT40 TDP1 no CPT 5.8µM, HT1080-NT tox inconclusive, HT1080 IDH1KD tx inconclusive
O=C(NN1C(=O)C2C3c4ccccc4C(c4ccccc43)C2C1=O)c1ccc(Cl)cc1 (configuration not stated)	KB-V1 cytotox 16µM
CCOc1ccc(OCC)c(NC(=O)C2CCCN2S(=O)(=O)c2cccc3cccnc23)c1 (configuration not stated)	KB-3-1 cytotox inconclusive, DT40 TDP1 CPT 15µM, DT40 TDP1 no CPT 18µM
Cc1cc(Br)ccc1NC(=O)CN1C(=O)C2C3CC(c4ccccc4)C(C3)C2C1=O (configuration not stated)	DT40 TDP1 CPT inconclusive, DT40 TDP1 no CPT 16µM, KB-V1 cytotox 21µM
CCO[C@H]1OC(C(=O)N2CCN(Cc3ccc4c(c3)OCO4)CC2)=C[C@@H](c2ccccc2)[C@@H]1CCCO	DT40 TDP1 CPT inconclusive, DT40 TDP1 no CPT inconclusive
Cc1ccc(S(=O)(=O)Nc2cnc3ccccc3c2)cc1	KB-3-1 cytotox inconclusive, DT40 TDP1 CPT inconclusive, DT40 TDP1 no CPT inconclusive
COc1ccc(CNC(=O)c2cnc3sc4cc(OC)ccc4n3c2=O)cc1	none (no result: HT1080-NT tox, HT1080 IDH1KD tx)
O=S(=O)(NC1CCN(Cc2ccccc2)CC1)c1cccc2cccnc12	DT40 TDP1 CPT inconclusive, DT40 TDP1 no CPT 18µM, HT1080-NT tox inconclusive, HT1080 IDH1KD tx inconclusive
CCCCNC(=O)C[C@@H]1C[C@@]2(C(=O)OC)CC(C)(C)CC=C2N(Cc2ccc3c(c2)OCO3)C1=O	DT40 TDP1 CPT 16µM, DT40 TDP1 no CPT inconclusive, KB-V1 cytotox inconclusive
Cc1ccc(-c2nc3scc(CCNC(=O)Cc4ccc(Cl)cc4)n3n2)cc1	DT40 TDP1 CPT 15µM, DT40 TDP1 no CPT 18µM (no result: HT1080-NT tox, HT1080 IDH1KD tx)
CCOC(=O)c1c(C)oc2nc(C)nc(NCc3cccc(OC)c3)c12	DT40 TDP1 CPT 16.4µM, DT40 TDP1 no CPT inconclusive (no result: HT1080-NT tox, HT1080 IDH1KD tx)
O=C1CCc2cc(S(=O)(=O)NC3CCCCC3)ccc2N1	none
CN1CCN(c2ccccc2NS(=O)(=O)c2ccc3c(c2)CCN3C(=O)C2CCC2)CC1	KB-3-1 cytotox inconclusive, DT40 TDP1 CPT 15µM, DT40 TDP1 no CPT inconclusive, HT1080 IDH1KD tx inconclusive
CCOc1ccc(CCNC(=O)c2cn(CC)c3ccc(S(=O)(=O)N4CCCCCC4)cc3c2=O)cc1OCC	DT40 TDP1 CPT inconclusive, DT40 TDP1 no CPT 18µM (no result: HT1080-NT tox, HT1080 IDH1KD tx)
